# From PubChem BioAssay
# TRHR enhancer: qHTS for Small Molecule Agonists and Allosteric Enhancers of Human TRH Receptor: Primary Screen for Enhancers; Thyrotropin-releasing hormone receptor (Homo sapiens), P34981; TRHR cells, fluo-8 calcium fluorescence, EC20 TRH enhancement; enhancement, % at 2 µM; 360,000 compounds, 0.66% hits; AID 493056, 2011; in the data active = enhancement above about 30%; also: 0% is about no effect
#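 TRHR-expressing cells loaded with fluo-8 calcium dye were read kinetically (ex 480/em 530) during compound addition, then stimulated with an EC20 of TRH (10 nM final). Enhancement of the Gq-mediated intracellular calcium response was scored.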
# Glioma ERSR ind: qHTS for Inducers of the Endoplasmic Reticulum Stress Response (ERSR) in Human Glioma: qHTS; U87-MG GRP78 promoter luciferase reporter, 16 h; Potency, µM, for the others: at the top dose activation, most hits filed as activators; 420,000 compounds, 0.02% hits; AID 602332, 2012; active = well fitted activation curve with a large enough effect; inconclusive = small, poorly fitted or top-dose-only effect; inactive = no such curve, though single readings can be large or run the other way; also: potency is read from the fitted curve at half-maximal effect; series mostly up to about 76 µM; % of control where 0% means no effect; nearly all actives have a fitted effect of over 35% in size
#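 Stably transfected U87-MG human glioma cells carrying a GRP78-based luminescent sensor were seeded at 1000 cells/well, pin-dosed with compounds and incubated 16 h. Luciferase reagent was then added, and end-point luminescence was read after 10 min at room temperature.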
# TRPML1 inh: qHTS for Inhibitors of the Human Mucolipin Transient Receptor Potential 1 (TRPML1) | TRPML1-inducible cells, Ca2+ dye fluorescence, FDSS; hits give low values; inhibition of EC80 agonist-evoked calcium signal | 390,000 compounds, 0.02% hits | Mucolipin-1 (Homo sapiens), Q9GZU1 | activity change, negative = inhibition, % (concentration not given with the values); in the data active = activity change below about -50%; inconclusive = between about -30% and that limit;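 also: stimulus is agonist 54-4 at its EC80 concentration; % is scaled to controls: 0 for no effect and ±100 for the full control effect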
# Target sequence (Q9GZU1 whole entry, looked up): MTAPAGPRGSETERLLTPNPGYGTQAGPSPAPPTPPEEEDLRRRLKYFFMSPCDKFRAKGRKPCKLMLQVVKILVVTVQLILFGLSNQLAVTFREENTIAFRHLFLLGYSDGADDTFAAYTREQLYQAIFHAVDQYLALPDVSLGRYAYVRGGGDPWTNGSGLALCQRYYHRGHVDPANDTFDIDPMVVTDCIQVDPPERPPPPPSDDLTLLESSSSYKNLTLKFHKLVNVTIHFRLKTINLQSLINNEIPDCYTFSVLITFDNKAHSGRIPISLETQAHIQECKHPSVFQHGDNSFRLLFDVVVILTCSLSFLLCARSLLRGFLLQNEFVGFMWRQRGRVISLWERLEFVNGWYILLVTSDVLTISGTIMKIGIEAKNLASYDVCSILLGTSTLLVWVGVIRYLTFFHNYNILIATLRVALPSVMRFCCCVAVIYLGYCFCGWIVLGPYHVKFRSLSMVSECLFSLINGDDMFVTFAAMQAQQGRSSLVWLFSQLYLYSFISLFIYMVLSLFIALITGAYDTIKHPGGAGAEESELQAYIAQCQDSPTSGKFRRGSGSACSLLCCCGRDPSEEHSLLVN
#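 Tet-induced TRPML1-DL cells loaded with Ca8 no-wash calcium dye were read kinetically on FDSS. Compound addition was followed by EC80 agonist 54-4 (4 uM final); inhibition was read over 110 s.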
# TRPML1 ag: qHTS for Agonists of the Human Mucolipin Transient Receptor Potential 1 (TRPML1). TRPML1-expressing cells, Ca2+ dye fluorescence, FDSS. activation, % (test concentration not listed). 410,000 compounds, 0.12% hits. AID 624414, 2012; in the data active = activation above about 50%; inconclusive = mostly about 30% to 49%; also: 0% is about no effect
#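 Tetracycline-induced TRPML1-DL cells are seeded and incubated overnight before loading with a no-wash Ca2+ dye and quencher. Agonist activity is taken from the 110 s fluorescence read following compound pin-transfer on an FDSS, before EC80 54-4 challenge.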
# TRHR agonist: qHTS for Small Molecule Agonists and Allosteric Enhancers of Human TRH Receptor: Primary Screen for Agonists; Thyrotropin-releasing hormone receptor (Homo sapiens), P34981; TRHR cells, calcium flux fluo-8, FDSS agonist mode; activation, % at 2 µM; 360,000 compounds, 0.18% hits; AID 493084, 2011; in the data active = activation above about 30%; also: 0% is about no effect
#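 TRHR-expressing cells, plated overnight in medium with 10% serum, were loaded with fluo-8 calcium dye at room temperature. After a 10 s baseline, library compound was pin-added and calcium release was recorded kinetically (ex 480/em 530) as agonist response.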
# * = called active by the depositor; u = inconclusive; x = no result given. Most compounds without a hit are left out; they make up all but 0.8% or so of the library.
SMILES,TRHR enhancer,Glioma ERSR ind,TRPML1 inh,TRPML1 ag,TRHR agonist
COC(=O)[C@@H]1CCCN1C(=O)c1c(OC)cc(=O)n2c1CCN(Cc1ccc3nsnc3c1)CC2,x,-1%,x,x,x
O=[N+]([O-])c1ccc(/C=C/C2=NN(c3ccccc3)C(c3ccco3)C2)cc1 (configuration not stated),-3,-4%,-13,60*,0
Cc1cc2c(s1)c1cnn(Cc3c(F)cc(F)cc3F)c(=O)c1n2C,-2,x,x,x,0
Nc1c(C(=O)Nc2ccc(F)cc2)sc2nc(-c3cccs3)cc(C(F)(F)F)c12,20,4%,-17,u,100*
CCOC(=O)c1cn(Cc2ccc(Br)cc2)nn1,36*,-2%,25,-1,0
O=C(NCc1cccnc1)c1cnn(-c2nccc(-c3cccs3)n2)c1C1CC1,x,2%,x,x,x
Cc1nc(N2CCN(c3ccccn3)CC2)c2c(C)c(C(=O)Nc3ccc(F)cc3Cl)sc2n1,-4,-1%,-20,97*,1
CC(C)(C)Cc1c(-c2ccc(C#N)cc2)nc2c(Cl)cc(C(F)(F)F)cn12,x,-4%,-15,72*,x
COc1ccc2nc(SCC(=O)N(C)CC(=O)Nc3ccc(F)cc3)[nH]c2c1,36*,2%,12,1,0
Cc1c(C(=O)NCC(C)(C)N2CCOCC2)cnn1-c1ncc2c(n1)-c1ccccc1CCC2,x,-1%,x,x,x
Cc1nn2c(C)c(C(=O)NCC(C)c3ccccc3)cnc2c1-c1ccccc1 (configuration not stated),35*,-3%,-8,1,0
COc1ccc(OCC(=O)NNC(=O)Nc2cccc(Cl)c2)cc1,34*,-5%,16,-1,1
Cc1nn2c(C)c(C(=O)NCc3ccco3)cnc2c1-c1ccccc1,-4,-3%,-1,0,0
Nc1c(C(=O)c2ccccc2)sc2nsc(SCCN3CCCC3)c12,-8,u,-18,u,54*
O=C(COc1ccc2c3c(c(=O)oc2c1)CCC3)Nc1ccc(CN2CCOCC2)cc1,33*,-5%,3,-1,0
CCOc1ccc(NC(=O)CC2C(=O)N(c3ccc(C)cc3)C(=O)N2Cc2ccc(OC)cc2)cc1 (configuration not stated),45*,-2%,4,1,0
O=c1[nH]c(CN2CCN(c3ccc(F)cc3)CC2)nc2ccccc12,34*,-3%,-19,0,0
COc1cccc(-n2c(SCC(N)=O)nc3c([nH]c4ccccc43)c2=O)c1,37*,-2%,9,0,0
COc1cccc(-n2c(SC)nnc2C2CCN(CCC(C)c3ccc(C)o3)CC2)c1 (configuration not stated),x,-6%,x,x,x
Cc1ccc(OCc2nc(C#N)c(NCCCn3ccnc3)o2)cc1,-3,-3%,7,-1,0
CCCn1c(=O)c2ccccc2n2c(SC(C)C(N)=O)nnc12 (configuration not stated),-1,-2%,-7,1,0
COc1ccc(-c2cc3ccc(O)c(CN4CCCC(C)C4)c3oc2=O)cc1 (configuration not stated),3,-2%,17,2,14
CCOC(=O)c1sc2ccccc2c1OC(=O)c1ccccc1,-1,-2%,10,1,1
c1ccc(CCCCN2CCN=C2Nc2ccccc2)cc1,32*,-3%,48,0,0
NC(=O)CSCc1nc2ccccc2s1,37*,5%,5,0,2
SMILES,TRHR enhancer,Glioma ERSR ind,TRPML1 inh,TRPML1 ag,TRHR agonist
COc1ccc(N2C(S)=C(C#N)C(=O)NC2c2ccc(OC)c(OC)c2)cc1 (configuration not stated),30*,4%,-3,0,0
C/C(=C\c1ccco1)CN1CCOc2ccc(CN3CCC(Oc4cccnc4)CC3)cc2C1,x,2%,x,x,x
COc1cc(NC(=O)CCNS(=O)(=O)c2ccc3c(c2)CCN3C(=O)C2CC2)cc(OC)c1,46*,-2%,13,0,0
COc1ccc2c(c1OC)C(=O)N1c3ccccc3COC21 (configuration not stated),25,-1%,12,2,0
O=C(c1ccoc1)N1CCOc2ccc(CN3CCC(Oc4cccnc4)CC3)cc2C1,x,-6%,x,x,x
COC(=O)c1sc(NC(=O)C2CCCO2)c(C(=O)OC)c1C (configuration not stated),32*,-6%,-17,0,-1
O=C(CCn1c(=O)[nH]c2ccsc2c1=O)N1CCN(c2cccc(Cl)c2)CC1,8,-3%,-10,2,-2
Cc1nn(-c2ccccc2)c2sc(C(=O)N3CCc4ccccc4C3)cc12,32*,-1%,-3,0,0
COc1ccc(/C=C/C(=O)N2CCc3c(cnc(C)c3CNS(=O)(=O)c3cccs3)C2)cc1,x,1%,x,x,x
COc1ccc(Cn2c(=O)c3oc4ccccc4c3n(Cc3ccccc3)c2=O)cc1,35*,-5%,-30,2,0
O=C(c1ccc2c(Cl)c3c(nc2c1)CCCC3)N1CCN(c2ccc(Cl)cc2)CC1,3,-2%,0,-1,0
CCN(CC)c1ccc2cc(-c3nc(-c4ccc(OC)cc4)cs3)c(=O)oc2c1,-24,-4%,-26,118*,174*
COc1ccc(-n2nnc3c(SCC(=O)OCc4ccccc4)ncnc32)cc1,31*,-3%,12,0,0
COc1ccc2cc(CNC3CCS(=O)(=O)C3)c(-c3ccc(OC)c(OC)c3)nc2c1 (configuration not stated),x,-6%,x,x,x
CCn1c(/C(C#N)=N/O)nc2ccccc21,-2,-1%,u,0,-1
CC(C)c1c(C(=O)N(C)CC2CCCN(C)C2)cnn1-c1nccc(-c2cccs2)n1 (configuration not stated),x,1%,x,x,x
O=C1/C(=C/c2ccc(N3CCCC3)cc2)NC(=S)N1C1CC1,9,3%,-9,50*,91*
COc1ccc(OC)c(C(=O)COC(=O)CN2C(=O)NC3(CCCCC3C)C2=O)c1 (configuration not stated),33*,-3%,9,1,0
Cc1cc(/C=C/c2nc3ccccc3s2)ccc1N(C)C,x,-1%,x,1,x
Cc1ccc2nc(/C(C#N)=C/c3ccc(-c4cccc(Cl)c4)o3)[nH]c2c1,4,3%,-3,u,59*
